# Laboratory results from the supplement of paper PMC6555819.
# Tests used:
# Test in all cases: PBM binding z-score (relative to random genomic background probes); higher = stronger binding; sequences stand for … in GC…GCGATTGACAGCGTAGAATGAAGG
# [1] = test system: FXR:RXRa (NR concentration 270 nM, RXRa partner concentration 90 nM)
# How it was run: (§1)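 On custom Agilent 4×180K arrays, double-stranded probes with 34-nt variable regions carried direct-repeat seeds, single-nucleotide variants, half-site ablations or random human genomic background. Ligand-free nuclear receptor dimers were applied for 1 h, and binding was read with antibodies against each partner (one per run). Binding z-scores come from regression-normalized fluorescence, with the random background probes as reference.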
# [2] = test system: LXRa:RXRa (NR concentration 270 nM, RXRa partner concentration 90 nM)
# How it was run: as §1
# [3] = test system: LXRa homodimer (NR concentration 270 nM)
# How it was run: as §1
# [4] = test system: LXRb:RXRa (NR concentration 270 nM, RXRa partner concentration 90 nM)
# How it was run: as §1
# [5] = test system: LXRb homodimer (NR concentration 270 nM)
# How it was run: as §1
# [6] = test system: PPARa:RXRa (NR concentration 270 nM, RXRa partner concentration 90 nM)
# How it was run: as §1
# [7] = test system: PPARg:RXRa (NR concentration 180 nM, RXRa partner concentration 90 nM)
# How it was run: as §1
# [8] = test system: PPARg:RXRa 270nM:90nM, anti-RXR (NR concentration 270 nM, RXRa partner concentration 90 nM)
# How it was run: as §1
# [9] = test system: PPARg:RXRa 30nM:10nM, anti-RXR (NR concentration 30 nM, RXRa partner concentration 10 nM)
# How it was run: as §1
# [10] = test system: PPARg:RXRa 90nM:30nM, anti-RXR (NR concentration 90 nM, RXRa partner concentration 30 nM)
# How it was run: as §1
# [11] = test system: PPARg:RXRa DBDmut IVT, anti-RXR (DBD mutation: RXRa K156A/R161A, NR concentration 270 nM, RXRa partner concentration 90 nM)
# How it was run: as §1
# [12] = test system: PPARg:RXRa IVT, anti-PPARg (NR concentration 270 nM, RXRa partner concentration 90 nM)
# How it was run: as §1
# [13] = test system: PPARg DBDmut IVT, anti-PPARg (DBD mutation: PPARg1 K132A/R137A, NR concentration 270 nM)
# How it was run: as §1
# [14] = test system: PPARg homodimer (NR concentration 180 nM)
# How it was run: as §1
# [15] = test system: PXR:RXRa (NR concentration 270 nM, RXRa partner concentration 90 nM)
# How it was run: as §1
# [16] = test system: PXR homodimer (NR concentration 270 nM)
# How it was run: as §1
# [17] = test system: RARa:RXR (NR concentration 270 nM, RXRa partner concentration 90 nM)
# How it was run: as §1
# [18] = test system: RARa homodimer (NR concentration 270 nM)
# How it was run: as §1
# [19] = test system: RARb:RXRa (NR concentration 270 nM, RXRa partner concentration 90 nM)
# How it was run: as §1
Sequence,PBM binding z-score [1],PBM binding z-score [2],PBM binding z-score [3],PBM binding z-score [4],PBM binding z-score [5],PBM binding z-score [6],PBM binding z-score [7],PBM binding z-score [8],PBM binding z-score [9],PBM binding z-score [10],PBM binding z-score [11],PBM binding z-score [12],PBM binding z-score [13],PBM binding z-score [14],PBM binding z-score [15],PBM binding z-score [16],PBM binding z-score [17],PBM binding z-score [18],PBM binding z-score [19]
CGAACTAGGTCACCAGGACAGTGGAGAGGTTGGA,4.02,2.46,0.169,1.58,-0.484,5.13,8.7,7.06,4.41,6.57,8.2,8.98,4.11,2.37,1.37,-0.106,2.81,0.103,4.39
AAATGTAGGTTAGGGTCATTCAGAAAGTAGGGAA,5.35,4.2,1.68,4.67,1.5,5.81,8.25,6.63,5.16,6.92,7.33,7.35,1.95,3.74,4.47,2.29,4.78,1.99,3.64
CGAACTAGGTCACCAGGACCGTGAAGAGGTTGGA,3.87,2.36,-0.1,1.5,-0.339,4.88,8.27,6.8,4.02,6.42,8.24,8.31,0.567,1.94,1.19,-0.498,2.08,-0.00105,4.08
CGAACTAGGTCAAAGTACAGTGAAAGGCGACGTA,4.69,3.09,0.303,2.45,0.12,5.46,9.58,7.61,7.01,8.33,7.91,8.47,3.06,1.65,1.58,-0.31,2.5,-0.202,3.84
ATTTGTAGGTTAGGGTCATTCAGAAAGTAGGGAA,5.22,4.68,2.51,4.9,3.24,5.52,6.37,5.83,3.41,5.27,5.45,5.62,3.63,4.01,4.55,3.09,5.22,4.03,3.86
CGAACTAGGTCACCAGGAGAGTGAAGAGGTTGGA,3.86,2.33,-0.171,1.33,-0.287,4.87,8.26,6.73,4.58,6.24,8.2,8.65,3.69,2.38,1.22,-0.0382,2.45,-0.347,4.04
ATATGTAGGTTACGGTCATTCAGAAAGTAGGGAA,2.04,2.49,1.64,1.74,1.02,4.35,7.06,5.67,3.24,5.02,7.69,8.18,1.83,2.04,0.971,0.516,1.47,0.836,2.89
CGAACTAGGTCAAAGGACAGAGAAAGGCGACGTA,4.22,2.87,-0.0116,1.9,-0.178,5.58,10.3,8.77,8.15,9.91,8.13,8.31,4.05,1.87,1.26,-0.306,2.31,0.114,3.88
CGAACTAGGTAAAAGGACAGTGAAAGGCGACGTA,-0.23,-0.378,-0.301,-0.371,-0.583,3.16,5.26,6.57,5.66,7.51,5.32,4.9,0.0504,0.371,-0.425,-0.442,-0.202,-0.518,1.09
CGAACTAGCTCAAAGGACAGTGAAAGGCGACGTA,-0.37,-0.67,-0.493,-0.766,-0.633,0.188,1.06,2.13,0.533,1.99,-0.134,-0.285,-0.415,0.163,-0.639,-0.457,-0.276,0.225,0.694
ATATGTAGGTTAGGGTCATTCCGAAAGTAGGGAA,4.95,3.68,1.27,4.26,1.53,5.69,7.77,6.58,4.22,6.26,6.18,6.86,1.28,2.67,4.29,1.79,4.8,1.82,3.43
CGAACTAGGTCACCAGGACAGTGAGGAGGTTGGA,3.89,2.25,0.127,1.33,-0.378,4.93,7.97,6.87,4.45,6.61,8.37,8.24,-0.39,1.56,0.988,-0.539,1.93,0.16,4.16
CGATCTAGGTCACCAGGACAGTGAAGAGGTTGGA,3.81,2.39,0.00222,1.59,-0.455,4.81,8.42,6.67,4.33,6.26,8.32,8.59,0.925,1.88,1.46,-0.089,2.44,-0.0617,4.03
ATATGCAGGTTAGGGTCATTCAGAAAGTAGGGAA,4.84,4.25,0.906,4.2,0.909,5.12,4.09,4.1,1.99,3.4,2.72,3.16,1.24,2.85,4.28,1.51,4.9,1.16,3.4
CGAACTAGGTCACCCGGACAGTGAAGAGGTTGGA,3.91,2.15,0.102,1.65,0.00893,4.76,8.61,6.77,4.46,6.25,8.23,8.41,0.442,2.42,1.55,0.0197,2.64,0.174,4.22
ATATGTAAGTTAGGGTCATTCAGAAAGTAGGGAA,4.8,4.5,1.55,4.13,1.31,4.91,2.88,3.41,1.15,2.64,1.38,2.41,1.73,2.2,4.63,1.59,5.07,1.77,3.23
CGAACTAGGTCACCAGGACAGTGTAGAGGTTGGA,4.04,2.35,-0.0613,1.77,-0.589,5.08,8.54,6.85,4.68,6.46,8.42,8.73,1.75,2.71,1.58,-0.179,2.54,0.514,4.1
ATATGTAGGTTAAGGTCATTCAGAAAGTAGGGAA,5.54,5.3,3.85,4.59,1.75,5.54,8.49,6.99,5.28,7.39,7.09,7.46,2.29,3.37,4.99,3.21,4.73,2.27,4.35
ATATGTAGGTTAGGGTCCTTCAGAAAGTAGGGAA,0.884,0.754,0.168,1.21,0.702,3.14,4.35,3.79,1.56,2.95,6.21,6.11,1.93,1.37,0.573,0.477,0.72,0.953,1.03
ATATGTAGGTTAGGATCATTCAGAAAGTAGGGAA,0.633,0.786,0.139,0.95,0.084,2.83,3.9,3.07,1.22,2.31,6.17,6.13,1.84,1.69,0.594,0.622,0.758,1.36,0.759
ATATGTAGGTTAGGGTCATTCATAAAGTAGGGAA,5.45,4.03,1.6,4.64,1.55,5.93,8.24,6.58,4.58,6.47,6.2,7.14,4.07,4.85,4.73,2.83,4.99,2.19,3.63
CGAACTATGTCACCAGGACAGTGAAGAGGTTGGA,0.32,0.0175,-0.0452,-0.257,-0.182,1.17,1.5,1.26,0.318,0.775,4.52,3.71,0.886,0.475,-0.0276,-0.042,0.322,0.192,0.847
CGAACTAGGTCAGAGGACAGTGAAAGGCGACGTA,1.21,0.781,-0.404,0.187,-0.968,3.61,8.37,6.52,6.22,7.35,7.39,7.68,-0.191,1.33,0.248,-0.238,0.823,-0.0193,3.36
CGACCTAGGTCACCAGGACAGTGAAGAGGTTGGA,4.89,2.91,-0.161,2.09,-0.881,4.22,5.25,4.5,1.21,3.13,4.19,4.65,-0.593,1.87,1.62,-0.328,2.95,-0.595,4.37
CGAACTAGGTCACCAGGACAGTCAAGAGGTTGGA,4.17,2.7,0.267,1.86,-0.431,5.16,8.84,6.8,4.63,6.37,8.33,8.73,2.35,2.43,1.51,0.0182,2.72,0.536,4.28
ATATGTAGGTTAGGGTCATTGAGAAAGTAGGGAA,4.91,4.11,1.17,4.32,2.74,5.89,7.58,6.31,4.39,5.93,6.25,6.47,1.4,2.67,4.2,1.72,4.69,2.38,3.59
ATATGTAGGTGAGGGTCATTCAGAAAGTAGGGAA,3.06,2.59,1.02,3.43,1.43,5.07,7.86,6.55,4.94,6.5,7.49,7.69,2.2,2.51,3.02,1.81,3.81,2,2.97
CGAACTAGGTGACCAGGACAGTGAAGAGGTTGGA,-0.0348,-0.436,-0.313,-0.307,-0.898,2.67,3.98,3.34,1.03,1.94,7.15,7,-0.325,-0.217,-0.13,-0.15,0.228,-0.394,0.744
CGAACTAGGTCAACAGGACAGTGAAGAGGTTGGA,3.71,2.37,0.16,1.55,-0.34,4.7,7.52,6.53,4.22,6.18,8.18,8.23,0.713,1.93,1.28,0.261,2.27,0.467,4.23
CGAACTAGGTCACCAGGACAGTGATGAGGTTGGA,3.92,2.37,0.0863,1.49,-0.567,4.96,8.57,6.62,4.75,6.58,7.98,8.61,0.614,2.34,1.5,0.423,2.69,0.546,4.16
